Data as given in PubChem BioAssay (NCATS).
Results filed as inconclusive are left out. Active and inactive are the calls of the source. Calls come from the whole dose curve; as a rule, active = well fitted curve in the direction sought with a large enough effect; inconclusive = small, poorly fitted or top-dose-only effect, or another doubt; inactive = no such curve, though single readings can be large; an effect the other way counts as inactive or inconclusive.

Legend:
NIH3T3 = assay: Cytotoxic Profiling of Annotated Libraries Using Quantitative High-Throughput Screening (AID 1296008); conditions: Five cell lines viability, CellTiter-Glo ATP luminescence, 48-72 h; max response: active compounds read low; note: nearly all actives have a fitted effect of over 60% in size
Procedure, shortened: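 Compounds were pin-transferred onto cells and incubated 48 or 72 hr at 37 degree Celsius, 95% humidity. CellTiter-Glo was added, plates sat 10 min at room temperature, then ATP-coupled luminescence was imaged as the viability read-out.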

MKL-1 = assay: qHTS assay to identify novel small-molecules to repurpose for Merkel cell carcinoma treatment (AID 1296009); conditions: MCC and control cell lines, CellTiter-Glo viability, 72 h; series mostly up to 46 µM; note: nearly all actives have a fitted effect of over 60% in size
Procedure, shortened: (§1)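 qHTS format: cells treated with library compounds in DMSO across 8 (NPC) or 11 (MIPE) concentrations. Readout after 72 hr at 37 degree celsius was CellTiter-Glo luminescence.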

UISO = assay: as above; conditions: MCC and control cell lines, CellTiter-Glo viability, 72 h; series mostly up to 46 µM
Procedure, shortened: as §1

WaGa = assay: as above; conditions: MCC and control cell lines, CellTiter-Glo viability, 72 h; series mostly up to 46 µM
Procedure, shortened: as §1

MKL-2 = assay: as above; conditions: MCC and control cell lines, CellTiter-Glo viability, 72 h; series mostly up to 46 µM
Procedure, shortened: as §1

MCC-13 = assay: as above; conditions: MCC and control cell lines, CellTiter-Glo viability, 72 h; series mostly up to 46 µM
Procedure, shortened: as §1

MCC-26 = assay: as above; conditions: MCC and control cell lines, CellTiter-Glo viability, 72 h; series mostly up to 46 µM
Procedure, shortened: as §1

CASKI = assay: Primary qHTS to identify gynecologic anti-cancer compounds using libraries of approved drugs and bioactive compounds (AID 1345084); conditions: Gynecologic cancer cell panel viability, ATPlite luminescence, 48 h; series mostly up to 57.5 µM; note: nearly all actives have a fitted effect of over 55% in size
Procedure, shortened: (§2)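 ATP-based viability (ATPlite), 1,000 cells/well, 16 h pre-incubation, 48 h compound at 37 C, 5% CO2, 15 min RT before read.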

HeLa = assay: as above; conditions: Gynecologic cancer cell panel viability, ATPlite luminescence, 48 h; series mostly up to 57.5 µM
Procedure, shortened: as §2

HACAT = assay: qHTS assay to identify novel small-molecules to repurpose for Merkel cell carcinoma treatment (AID 1296009); conditions: MCC and control cell lines, CellTiter-Glo viability, 72 h; at 44.8 µM (top of the series) unless noted; note: nearly all actives have a fitted effect of over 60% in size
Procedure, shortened: as §1

C33A = assay: Primary qHTS to identify gynecologic anti-cancer compounds using libraries of approved drugs and bioactive compounds (AID 1345084); conditions: Gynecologic cancer cell panel viability, ATPlite luminescence, 48 h; series mostly up to 57.5 µM; note: nearly all actives have a fitted effect of over 55% in size
Procedure, shortened: as §2

Es-2 = assay: as above; conditions: Gynecologic cancer cell panel viability, ATPlite luminescence, 48 h; series mostly up to 57.5 µM
Procedure, shortened: as §2

Hek293T = assay: as above; conditions: Gynecologic cancer cell panel viability, ATPlite luminescence, 48 h, control line for the selectivity index; series mostly up to 57.5 µM
Procedure, shortened: as §2

JEG-3 = assay: as above; conditions: Gynecologic cancer cell panel viability, ATPlite luminescence, 48 h; series mostly up to 57.5 µM
Procedure, shortened: as §2

PA-1 = assay: as above; conditions: Gynecologic cancer cell panel viability, ATPlite luminescence, 48 h; series mostly up to 57.5 µM
Procedure, shortened: as §2

CAOV3 = assay: as above; conditions: Gynecologic cancer cell panel viability, ATPlite luminescence, 48 h; series mostly up to 57.5 µM
Procedure, shortened: as §2

OV90 = assay: as above; conditions: Gynecologic cancer cell panel viability, ATPlite luminescence, 48 h; series mostly up to 57.5 µM
Procedure, shortened: as §2
% is set by controls: 0 for no effect and ±100 for the full control effect; potency is the fitted concentration of half-maximal effect.

O=C(c1ccc(F)c(F)c1Nc1ccc(I)cc1F)N1CC(O)([C@H]2CCCCN2)C1
inactive: Potency (MKL-1) | Potency (UISO) | Potency (WaGa)
active: Potency (NIH3T3) 8.33 µM

COc1c(C)c2c(c(O)c1CC=C(C)CCC(=O)OCCN1CCOCC1)C(=O)OC2
active: Potency (NIH3T3) 5.26 µM | Potency (MKL-2) 1.32 µM | Potency (WaGa) 2.64 µM

CNC1CCC(N(Cc2cccc(-c3ccncc3)c2)C(=O)c2sc3ccccc3c2Cl)CC1 (centres undefined)
inactive: Potency (MCC-13) | Potency (MCC-26) | Potency (HeLa)
active: Potency (MKL-2) 16.6 µM | Potency (CASKI) 22.4 µM

NCc1c[nH]c(=S)n1[C@H]1CCc2c(F)cc(F)cc2C1
active: Potency (MKL-2) 20.9 µM
inactive: outcome (HACAT) | Potency (MCC-13) | Potency (MCC-26)

O=C1CN2Cc3c(ccc(Cl)c3Cl)N=C2N1
inactive: Potency (MCC-13) | Potency (MCC-26) | Potency (MKL-1) | Potency (MKL-2) | Potency (UISO) | Potency (WaGa)

Cc1cccc(Nc2nc(N[C@@H]3CCCC[C@H]3N)ncc2C(N)=O)c1
inactive: Potency (MCC-13) | Potency (MKL-2) | Potency (UISO) | Potency (WaGa)

CCCCc1ccc(NS(=O)(=O)c2ccc(C)c(C(=O)N3CCN(c4cccc(C)c4C)CC3)c2)cc1
inactive: Potency (MCC-13) | Potency (MKL-1) | Potency (MKL-2) | Potency (WaGa)

CC1(C)OC2CC3C4CC(F)C5=CC(=O)C=CC5(C)C4C(O)CC3(C)[C@]2(C(=O)CO)O1 (some centres undefined)
inactive: Potency (MCC-13) | Potency (MCC-26) | Potency (MKL-1) | Potency (MKL-2) | Potency (UISO) | Potency (WaGa)

Cc1nn(Cc2ccccc2Cl)c(C)c1CN(C)CC(O)COc1ccc(Cl)cc1 (centres undefined)
inactive: Potency (MCC-13) | Potency (MCC-26) | Potency (MKL-1) | Potency (WaGa)

O=C1NC(=O)C(c2cnc3ccccn23)=C1c1cn2c3c(cccc13)CN(C(=O)N1CCOCC1)CC2
active: Potency (CASKI) 3.16 µM
inactive: max response (NIH3T3) -24.9% | Potency (MKL-1) | Potency (MKL-2) | Potency (C33A) | Potency (Es-2) | Potency (HeLa) | Potency (Hek293T) | Potency (JEG-3) | Potency (PA-1)

C=CCc1cccc(C=NNC(=O)CN2CCN(Cc3ccccc3)CC2)c1O
active: Potency (MKL-1) 9.35 µM | Potency (MKL-2) 16.6 µM | Potency (WaGa) 16.6 µM
inactive: Potency (MCC-26)

O=C(CCCN1CCN(c2ccc(F)cc2)CC1)NC1c2ccccc2CSc2ccccc21 (centres undefined)
inactive: max response (NIH3T3) -3.67% | Potency (C33A) | Potency (CAOV3) | Potency (CASKI) | Potency (Es-2) | Potency (HeLa) | Potency (Hek293T) | Potency (JEG-3) | Potency (PA-1)

CC(O)=C(C#N)C(=O)Nc1ccc(C(F)(F)F)cc1
inactive: Potency (MCC-13) | Potency (MCC-26)

Cc1cnc(CNC(=O)c2c(=O)c3ccc(N4CCCN(C)CC4)nc3n3c2sc2ccccc23)cn1
inactive: Potency (MCC-13) | Potency (MCC-26) | Potency (MKL-1) | Potency (MKL-2) | activity change, negative = cytotoxicity (C33A) -22% [at 11.6 µM] | activity change, negative = cytotoxicity (CASKI) -0.786% [at 11.6 µM] | activity change, negative = cytotoxicity (Es-2) -19% [at 11.6 µM] | activity change, negative = cytotoxicity (HeLa) -13.6% [at 11.6 µM] | activity change, negative = cytotoxicity (Hek293T) -21% [at 11.6 µM] | activity change, negative = cytotoxicity (JEG-3) -3.1% [at 11.6 µM] | activity change, negative = cytotoxicity (OV90) 10.5% [at 11.6 µM]

CC(C)(O)CC(=O)NCCn1ccc2ncnc(Nc3ccc(Oc4cccc(C(F)(F)F)c4)c(Cl)c3)c21
inactive: Potency (MCC-13) | Potency (MCC-26) | Potency (MKL-1) | Potency (MKL-2) | Potency (UISO) | Potency (WaGa) | Potency (C33A) | Potency (Es-2) | Potency (HeLa) | Potency (Hek293T) | Potency (JEG-3) | Potency (OV90) | Potency (PA-1)

Cc1[nH]c(C=C2C(=O)Nc3ccc(S(=O)(=O)N(C)c4cccc(Cl)c4)cc32)c(C)c1C(=O)N1CCN(C)CC1
active: Potency (NIH3T3) 9.35 µM | Potency (MKL-2) 20.9 µM | Potency (WaGa) 20.9 µM

OC(c1cc(C(F)(F)F)nc2c(C(F)(F)F)cccc12)C1CCCCN1 (centres undefined)
inactive: outcome (HACAT) | Potency (MCC-13) | Potency (MKL-1) | Potency (UISO) | Potency (WaGa)

COc1cc2c(cc1Cc1cccc(Cl)c1F)c(=O)c(C(=O)O)cn2[C@H](CO)C(C)C
active: Potency (MKL-2) 18.7 µM
inactive: Potency (MCC-26)
